Test systems include T-47D breast; BT-549 breast; MDA-MB-435 melanoma; SW-620 colon; MCF7 breast; HCT-116 colon; HCC-2998 colon; KM12 colon.
Holding throughout (test): NCI-60 one-dose screen, 48 h (100 = growth as untreated, 0 = no growth, -100 = all killed)
Holding throughout (conditions): 10 µM unless noted

About 83,000 compounds went through this panel and 20% of them were active in at least one assay; those are over-represented in the sample as a whole.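 For each line, cells grew in 96-well plates with the test compound present at a single concentration for 48 hours.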 A number with no mark means an inactive call. Calls of active or inactive are those of the source. The calls were made as follows: active = growth percent below 10; inactive = the rest.

In the case of `CCCCCCCCNC(=O)C(C)C`, the growth was 95.2% with T-47D breast; 107% with BT-549 breast; 102% in the assay with MDA-MB-435 melanoma; 93.4% in the assay on SW-620 colon; 92% in the assay with MCF7 breast; 92.7% in the assay with HCT-116 colon. Besides, the growth is 115% in the assay on HCC-2998 colon and 102% with KM12 colon.

With `CCC(/C=C\C(C)=O)CC`, the growth in the assay with T-47D breast is 101%; in the assay on BT-549 breast it was 103%; with MDA-MB-435 melanoma it was 100%; in the assay with SW-620 colon, 99%; in the assay with MCF7 breast, 105%; in the assay with HCT-116 colon it was 97.3%. The growth with HCC-2998 colon is 106%; in the assay on KM12 colon, 105%.

With `Cc1cc(Cl)cc(Cc2cc(Cl)cc(C)c2O)c1O`, the growth with T-47D breast was 14%; in the assay on BT-549 breast it was 1.21% (active); in the assay on MDA-MB-435 melanoma it was -10.5% (active); in the assay on SW-620 colon, 14%; in the assay on MCF7 breast it was 22.4%; in the assay on HCT-116 colon it was 8.46% (active). The growth in the assay with HCC-2998 colon is 13.1%; in the assay with KM12 colon it was -5.92% (active).

`CCOC(=O)C1(N)CCCCC1`: the growth with T-47D breast was 93.4%; in the assay on BT-549 breast, 113%; in the assay on MDA-MB-435 melanoma, 99.2%; in the assay with SW-620 colon it was 103%; in the assay on MCF7 breast, 97.1%; in the assay with HCT-116 colon it was 96%. Further, the results for the growth with HCC-2998 colon and in the assay with KM12 colon were 101% and 107%, respectively.

For the molecule `O=C1NC(=O)/C(=C\c2ccncc2)N1`, the growth was 101% with T-47D breast; 99.5% with BT-549 breast; 96% with MDA-MB-435 melanoma; 99% in the assay on SW-620 colon; 94.9% with MCF7 breast; 89.6% with HCT-116 colon. For the same molecule, the results for the growth with HCC-2998 colon and in the assay with KM12 colon were 133% and 86.9%, respectively.

On to `Nc1c(O)c(S(=O)(=O)O)c(O)c2c1C(=O)c1ccccc1C2=O`, for which the growth in the assay with T-47D breast is 23.5%; with BT-549 breast it was 40%; with MDA-MB-435 melanoma it was 21.3%; with SW-620 colon, 15.6%; with MCF7 breast, 13.8%; in the assay with HCT-116 colon, 7.87% (active). The growth is 31.8% in the assay with HCC-2998 colon and 5.95% (active) with KM12 colon.

Consider `Cc1ccc(N2C(=O)c3cccc4c(N)c(S(=O)(=O)O)cc(c34)C2=O)cc1`, for which the growth with T-47D breast was 112%; in the assay on BT-549 breast, 131%; in the assay with MDA-MB-435 melanoma, 115%; in the assay with SW-620 colon it was 109%; in the assay on MCF7 breast it was 110%; in the assay with HCT-116 colon, 102%. For the same molecule, the growth in the assay on HCC-2998 colon was 104%; in the assay on KM12 colon, 99.3%.

For the molecule `Nc1ccc(F)cc1F`, the growth in the assay on T-47D breast is 101%; with BT-549 breast, 103%; in the assay on MDA-MB-435 melanoma, 107%; with SW-620 colon, 106%; in the assay on MCF7 breast, 96%; in the assay on HCT-116 colon, 88.5%. Besides, the growth is 113% in the assay on HCC-2998 colon and 108% in the assay with KM12 colon.

For `O=C(c1ccccc1O)N1CCCC1`, the growth in the assay with T-47D breast is 95.6%; with BT-549 breast, 88.9%; in the assay on MDA-MB-435 melanoma, 103%; in the assay on SW-620 colon it was 100%; in the assay on MCF7 breast, 90.6%; in the assay with HCT-116 colon, 88.5%. Further, the growth in the assay on HCC-2998 colon was 101%; in the assay on KM12 colon it was 107%.

For `O=[n+]1ccn([O-])c2ccccc21`, the growth with T-47D breast is 92.4%; in the assay with BT-549 breast, 92.5%; in the assay with MDA-MB-435 melanoma it was 101%; in the assay with SW-620 colon, 93.9%; with MCF7 breast it was 95.8%; in the assay with HCT-116 colon, 95.7%. The values for the growth in the assay on HCC-2998 colon and in the assay with KM12 colon were 108% and 99%, respectively.

Turning to `COc1cc(C(=O)NC(=S)NCc2ccncc2)cc(OC)c1OC`, the growth is 83.2% in the assay with T-47D breast; 102% in the assay with BT-549 breast; 104% in the assay on MDA-MB-435 melanoma; 110% in the assay on SW-620 colon; 98.3% with MCF7 breast; 97.3% in the assay on HCT-116 colon. Also, the growth was 115% in the assay with HCC-2998 colon and 98% with KM12 colon.

Take `CCCCNC(=O)c1ccc(OCC)cc1`: the growth was 96.1% in the assay on T-47D breast; 99.9% in the assay with BT-549 breast; 103% in the assay with MDA-MB-435 melanoma; 97.9% in the assay with SW-620 colon; 88.6% in the assay with MCF7 breast; 90.5% in the assay on HCT-116 colon. In addition, the growth in the assay on HCC-2998 colon is 104%; with KM12 colon, 106%.

For `Clc1cccc(Cl)c1C1CSc2ccccc2N=C1c1ccccc1` (stereo unspecified), the growth was 65.4% with T-47D breast; 42% in the assay on BT-549 breast; 15.4% in the assay on MDA-MB-435 melanoma; 3.48% (active) with SW-620 colon; 9.8% (active) in the assay on MCF7 breast; 19.3% with HCT-116 colon. Moreover, the growth in the assay on HCC-2998 colon was 95.4%; in the assay with KM12 colon it was 44.1%.

Consider `CS(=O)(=O)c1ccc(/C=C\C(=O)O)cc1`, for which the growth in the assay on T-47D breast was 103%; with BT-549 breast, 102%; with MDA-MB-435 melanoma, 101%; with SW-620 colon, 81.5%; in the assay with MCF7 breast it was 95.8%; in the assay on HCT-116 colon, 93.7%. Moreover, the growth in the assay with HCC-2998 colon is 110%; with KM12 colon it was 94%.

Consider `CCOC(=O)c1ccc(C(C)(C)C)cc1`, for which the growth with T-47D breast is 105%; in the assay on BT-549 breast it was 109%; in the assay with MDA-MB-435 melanoma, 108%; in the assay with SW-620 colon, 107%; in the assay on MCF7 breast it was 104%; in the assay on HCT-116 colon it was 102%. Moreover, the growth in the assay on HCC-2998 colon was 100%; in the assay with KM12 colon, 105%.

Take `Cc1cccc2ccccc12`: the growth was 109% with T-47D breast; 99.6% with BT-549 breast; 104% in the assay on MDA-MB-435 melanoma; 102% with SW-620 colon; 84.1% in the assay on MCF7 breast; 95.8% in the assay on HCT-116 colon. For the same molecule, the growth in the assay on HCC-2998 colon was 99.8%; with KM12 colon, 106%.

In the case of `Nc1ccc2ccccc2c1-c1c(N)ccc2ccccc12`, the growth is 32.2% with T-47D breast; 61.5% in the assay with BT-549 breast; -4.5% (active) in the assay with MDA-MB-435 melanoma; 24.3% in the assay with SW-620 colon; 19.6% with MCF7 breast; 24.9% in the assay with HCT-116 colon. Moreover, the results for the growth with HCC-2998 colon and in the assay with KM12 colon were 66.3% and 25.7%, respectively.

Values taken from PubChem BioAssay (NCI).
